# In publication PMC5540273 (PLoS ONE, 2017):
# What was measured:
# Conditions in all cases: concentration: 1 μM, replicates: in singlicate; n = 1
# CDC2L2 = test system: CDC2L2
# CDC2L5 = test system: T1, CDC2L5
# T1 construct: gene CDK13
# CDK11 = test system: T2, CDK11
# T2 construct: gene CDK19
# CDK2 = test system: CDK2
# CDK3 = test system: CDK3
# CDK4-cyclinD1 = test system: CDK4-cyclinD1
# CDK4-cyclinD3 = test system: CDK4-cyclinD3
# CDK4 = test system: CDK4
# CDK5 = test system: CDK5
# CDK7 = test system: CDK7
# CDK8 = test system: CDK8
# CDK9 = test system: CDK9
# CDKL1 = test system: CDKL1
# CDKL2 = test system: CDKL2
# CDKL3 = test system: CDKL3
# CDKL5 = test system: CDKL5
# CHEK1 = test system: CHEK1
# CHEK2 = test system: CHEK2
# CIT = test system: CIT
# CLK1 = test system: CLK1
# 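Note: KINOMEscan kinase panel screen.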
SMILES,%Inh (CDC2L2),%Inh (CDC2L5),%Inh (CDK11),%Inh (CDK2),%Inh (CDK3),%Inh (CDK4-cyclinD1),%Inh (CDK4-cyclinD3),%Inh (CDK4),%Inh (CDK5),%Inh (CDK7),%Inh (CDK8),%Inh (CDK9),%Inh (CDKL1),%Inh (CDKL2),%Inh (CDKL3),%Inh (CDKL5),%Inh (CHEK1),%Inh (CHEK2),%Inh (CIT),%Inh (CLK1)
CC(C)c1nc(-c2ccc(F)c(NS(=O)(=O)c3c(F)cccc3F)c2)c(-c2ccnc(Nc3ccc(N4CCOCC4)nc3)n2)s1 [GSK1804250],0%,0%,2%,95.5%,35%,26%,0%,87%,51%,10%,28%,1%,22%,99.3%,0%,88%,0%,49%,81%,7%
Nc1cccc(-c2ccc3c(N)n[nH]c3c2)c1 [GSK2193613],16%,0%,8%,1%,0%,13%,0%,0%,0%,15%,42%,3%,19%,23%,0%,0%,0%,6%,30%,43%
CC(C)NCC(Cc1ccccc1)NC(=O)c1cc(Br)c(-c2ccnc3[nH]ccc23)s1.Cl.Cl (stereo not drawn) [GSK1383281],39%,0%,31%,0%,0%,0%,0%,0%,0%,16%,34%,0%,17%,11%,0%,0%,0%,39%,53%,40%
CSc1ccc(NC2=C(c3ccc(Cl)cc3)C(=O)NC2=O)cc1 [SB-317658],2%,0%,0%,6%,18%,0%,0%,12%,28%,36%,0%,0%,0%,0%,0%,0%,0%,13%,0%,17%
Nc1ncc(-c2cn[nH]c2)c2scc(-c3ccc4c(c3)CCN4C(=O)Cc3ccccc3)c12 [GSK2593067],0%,0%,23%,0%,2%,0%,0%,0%,0%,0%,37%,0%,0%,28%,0%,0%,0%,0%,0%,40%
Cc1cccc(Nc2nc(NCCN)ncc2C(N)=O)c1 [GSK1292139],18%,0%,0%,0%,5%,0%,6%,35%,0%,24%,37%,0%,0%,7%,0%,0%,82%,75%,80%,23%
COc1cccc2c(-c3ccncc3)c(-c3ccc(F)cc3)nn12 [GW468513],4%,0%,8%,4%,6%,27%,0%,0%,0%,0%,42%,0%,2%,38%,0%,0%,0%,0%,98%,6%
N#Cc1cnc2cc(-c3cnc(CNCCN4CCOCC4)s3)ccc2c1Nc1ccc(Oc2ccccc2)cc1 [GW664114],6%,0%,0%,0%,7%,0%,4%,10%,0%,15%,10%,0%,0%,61%,0%,29%,0%,82%,22%,40%
O=C(O)C(F)(F)F.O=c1[nH]ccc2nc(N[C@@H]3CCNC3)nc(Nc3ccc4c(c3)S(=O)(=O)CC4)c12 [GSK2181306],0%,0%,0%,62%,53%,90.6%,69%,50%,76%,85%,0%,30%,40%,44%,0%,0%,98.3%,82%,84%,74%
COc1ccc(C)c(Nc2ccnc(Nc3ccc(-c4cnc[nH]4)cc3)n2)c1.Cl [GW784041],16%,0%,2%,0%,3%,0%,0%,0%,0%,0%,35%,0%,44%,0%,0%,1%,0%,0%,0%,18%
c1ccc(Oc2ccc(Nc3ccnc4cc(-c5ccc(CN6CCCCC6)o5)ccc34)cc2)nc1 [GW567143],9%,0%,0%,0%,7%,0%,0%,18%,0%,45%,14%,0%,0%,12%,0%,19%,0%,74%,6%,1%
Cc1ccc(C)c(NC(=O)Nc2ccc(C)c(-c3ccc(C(=O)Nc4ccncc4)cc3)c2)c1 [GSK1398473],5%,0%,74%,0%,0%,0%,2%,0%,2%,0%,4%,0%,0%,42%,0%,24%,22%,0%,96.1%,24%
Cc1ccc(O)cc1Nc1ccnc2cc(-c3ccc(CN4CCCCC4)o3)ccc12 [GW557777],4%,0%,7%,0%,8%,0%,7%,0%,0%,0%,0%,0%,7%,0%,5%,0%,13%,0%,40%,24%
CN(c1ccc(NC(=O)N2CCN(CCCN3CCOCC3)CC2)cc1)c1ccnc(Nc2ccc(CS(C)(=O)=O)cc2)n1.Cl [GW830899],1%,0%,0%,0%,18%,0%,0%,0%,0%,0%,44%,0%,100%,9%,0%,0%,0%,0%,16%,7%
Cc1ccc(O)cc1Nc1ccnc2ccc(C(C)(C)C)cc12 [GW856805],15%,36%,21%,7%,0%,12%,24%,25%,0%,42%,0%,12%,24%,0%,17%,10%,9%,3%,25%,0%
COc1cccc(CC(=O)N2CCc3cc(-c4cn(C)c5ncnc(N)c45)ccc32)c1 [GSK2608899],8%,0%,98.4%,18%,12%,0%,0%,25%,6%,4%,96.6%,12%,1%,4%,0%,0%,0%,0%,5%,29%
CCn1cnc2c(NCc3ccccc3)ncnc21 [SKF-96418],0%,10%,0%,0%,0%,0%,0%,8%,0%,0%,40%,20%,13%,10%,12%,0%,0%,0%,16%,0%
Nc1ncc(-c2ccc3nccc(-c4ccncc4)c3c2)cc1S(=O)(=O)N1CCCCC1 [GSK1693850],21%,0%,73%,0%,7%,9%,13%,0%,0%,80%,45%,5%,0%,27%,0%,0%,1%,23%,31%,81%
COc1cccc(-c2nc(-c3ccccc3)[nH]c2-c2ccncc2)c1 [SB-610250],0%,0%,22%,2%,24%,0%,7%,0%,0%,0%,30%,0%,20%,23%,0%,8%,0%,0%,47%,29%
Cc1cccc(Nc2nc(N[C@H]3CCCC[C@H]3N)ncc2C(N)=O)c1.Cl [GSK986310],11%,0%,24%,0%,24%,0%,1%,0%,5%,48%,0%,17%,9%,28%,0%,0%,57%,1%,66%,42%
O=C(Nc1n[nH]c2cc(-c3cccs3)ccc12)C1CC1 [SB-731284],0%,85%,0%,65%,16%,0%,18%,8%,0%,48%,15%,3%,50%,98.1%,0%,14%,0%,0%,24%,0%
